# Test results from article PMC7862700, “An all-to-all approach to the identification of sequence-specific readers for epigenetic DNA modifications on cytosine”.
# Legend:
# Assay in all cases: DAPPL (digital affinity profiling via proximity ligation, sequencing); 10 mM Tris-HCl pH 7.5, 50 mM NaCl, 1 mM DTT, 4% glycerol, room temperature, 30 min; GST-TFs on glutathione beads, 16-mer random dsDNA library, 0.1% formaldehyde crosslink after washing; high values mean tight binding
# Settings in all cases: protein: recombinant; tags: N-terminal GST; dsDNA, one strand shown
# ERG = target: T1, ERG (Homo sapiens, UniProt P11308 1-479)
# T1 sequence: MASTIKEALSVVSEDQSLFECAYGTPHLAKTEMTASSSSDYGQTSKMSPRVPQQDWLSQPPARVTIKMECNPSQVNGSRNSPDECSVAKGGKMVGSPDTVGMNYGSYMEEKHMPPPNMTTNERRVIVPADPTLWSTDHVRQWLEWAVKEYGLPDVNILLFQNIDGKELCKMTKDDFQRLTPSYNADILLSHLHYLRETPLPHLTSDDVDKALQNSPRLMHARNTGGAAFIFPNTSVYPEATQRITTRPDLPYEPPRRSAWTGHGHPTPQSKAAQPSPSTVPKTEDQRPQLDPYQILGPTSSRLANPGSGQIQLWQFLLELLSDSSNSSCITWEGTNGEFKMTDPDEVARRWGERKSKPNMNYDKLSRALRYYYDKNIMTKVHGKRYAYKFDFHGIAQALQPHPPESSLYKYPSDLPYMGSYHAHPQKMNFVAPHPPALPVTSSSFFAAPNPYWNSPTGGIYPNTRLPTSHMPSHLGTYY
# Outline: (§1)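 Beads coated with glutathione captured GST-fused human transcription factors that had been expressed in yeast, and the factors were then given DNA barcodes and pooled with a tag-only sample. The pools were incubated with 200 nmole of a random double-stranded 16-mer DNA library in Tris/NaCl/DTT/glycerol buffer for 30 min at room temperature, washed, crosslinked with 0.1% formaldehyde and proximity-ligated with BsaI/T4 ligase at 37 °C for 1 h. PCR amplification and Illumina NextSeq500 sequencing came last. Binding signal is each hexamer's read frequency for a factor divided by its frequency for the tag-only sample.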
# ELF1 = ELF1 (Homo sapiens, UniProt P32519 1-619)
# ELF1, sequence (P32519 whole entry): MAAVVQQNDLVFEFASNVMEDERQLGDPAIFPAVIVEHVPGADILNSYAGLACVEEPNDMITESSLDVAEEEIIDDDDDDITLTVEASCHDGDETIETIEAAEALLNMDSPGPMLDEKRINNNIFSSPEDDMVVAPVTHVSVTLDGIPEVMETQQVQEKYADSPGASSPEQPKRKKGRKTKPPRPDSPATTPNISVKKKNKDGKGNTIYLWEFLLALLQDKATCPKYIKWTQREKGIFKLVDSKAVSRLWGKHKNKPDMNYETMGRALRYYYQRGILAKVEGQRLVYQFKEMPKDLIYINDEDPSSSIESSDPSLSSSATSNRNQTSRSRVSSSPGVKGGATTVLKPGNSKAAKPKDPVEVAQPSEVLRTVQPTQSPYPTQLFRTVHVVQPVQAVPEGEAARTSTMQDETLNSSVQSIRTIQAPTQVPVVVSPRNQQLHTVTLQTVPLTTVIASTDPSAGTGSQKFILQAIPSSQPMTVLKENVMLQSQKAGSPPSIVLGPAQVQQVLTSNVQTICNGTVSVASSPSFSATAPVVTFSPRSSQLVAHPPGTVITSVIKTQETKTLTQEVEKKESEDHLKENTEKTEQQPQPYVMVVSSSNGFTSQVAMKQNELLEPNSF
# Outline: as §1
# EHF = target: T2, EHF (Homo sapiens, UniProt Q9NZC4 1-300)
# T2 sequence: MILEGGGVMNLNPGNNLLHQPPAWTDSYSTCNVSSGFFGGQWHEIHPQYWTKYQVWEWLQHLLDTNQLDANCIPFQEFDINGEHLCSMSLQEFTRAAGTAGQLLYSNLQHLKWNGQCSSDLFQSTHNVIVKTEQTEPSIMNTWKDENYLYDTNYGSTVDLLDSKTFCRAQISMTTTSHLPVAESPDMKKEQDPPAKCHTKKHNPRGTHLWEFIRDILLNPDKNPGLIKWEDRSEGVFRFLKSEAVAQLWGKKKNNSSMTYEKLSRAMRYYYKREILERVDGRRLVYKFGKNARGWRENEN
# Outline: as §1
# SPIB = SPIB (Homo sapiens, UniProt Q01892 1-262)
# SPIB, sequence (Q01892 whole entry): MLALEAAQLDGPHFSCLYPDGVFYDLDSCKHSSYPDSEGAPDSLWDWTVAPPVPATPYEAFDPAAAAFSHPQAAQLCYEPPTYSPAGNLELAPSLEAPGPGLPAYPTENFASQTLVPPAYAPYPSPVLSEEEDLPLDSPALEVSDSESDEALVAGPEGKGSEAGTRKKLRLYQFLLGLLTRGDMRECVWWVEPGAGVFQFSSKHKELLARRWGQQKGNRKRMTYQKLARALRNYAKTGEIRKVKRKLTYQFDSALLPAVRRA
# Outline: as §1
# ELK3 = target: T3, ELK3 (Homo sapiens, UniProt P41970 1-407)
# T3 sequence: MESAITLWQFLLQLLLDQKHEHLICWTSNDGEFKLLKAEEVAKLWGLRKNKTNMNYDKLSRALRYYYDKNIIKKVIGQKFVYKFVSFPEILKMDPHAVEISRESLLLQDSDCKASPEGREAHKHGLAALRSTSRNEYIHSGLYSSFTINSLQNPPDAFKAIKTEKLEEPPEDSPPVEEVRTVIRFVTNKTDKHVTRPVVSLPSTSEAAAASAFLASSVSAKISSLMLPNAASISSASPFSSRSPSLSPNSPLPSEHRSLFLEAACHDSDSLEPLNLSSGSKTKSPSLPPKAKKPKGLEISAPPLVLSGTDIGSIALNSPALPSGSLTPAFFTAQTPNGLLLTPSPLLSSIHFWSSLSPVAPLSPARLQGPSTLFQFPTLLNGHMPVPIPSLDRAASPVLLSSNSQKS
# Outline: as §1
# ETV5 = ETV5 (Homo sapiens, UniProt P41161 1-510)
# ETV5, sequence (P41161 whole entry): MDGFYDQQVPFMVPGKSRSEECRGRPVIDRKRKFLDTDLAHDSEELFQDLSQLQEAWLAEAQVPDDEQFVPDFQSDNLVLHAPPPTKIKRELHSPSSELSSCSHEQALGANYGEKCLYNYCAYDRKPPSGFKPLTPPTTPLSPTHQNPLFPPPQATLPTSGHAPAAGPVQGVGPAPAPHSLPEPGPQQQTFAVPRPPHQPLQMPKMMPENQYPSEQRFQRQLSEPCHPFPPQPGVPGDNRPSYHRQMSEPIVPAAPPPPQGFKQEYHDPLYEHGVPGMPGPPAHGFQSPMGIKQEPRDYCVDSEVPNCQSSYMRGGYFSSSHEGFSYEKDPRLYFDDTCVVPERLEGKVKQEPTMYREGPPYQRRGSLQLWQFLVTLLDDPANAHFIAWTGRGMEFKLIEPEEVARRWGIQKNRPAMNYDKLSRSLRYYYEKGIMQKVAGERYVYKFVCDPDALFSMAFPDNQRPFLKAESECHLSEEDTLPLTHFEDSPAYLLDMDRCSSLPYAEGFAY
# Outline: as §1
# ELF4 = ELF4 (Homo sapiens, UniProt Q99607 1-663)
# ELF4, sequence (Q99607 whole entry): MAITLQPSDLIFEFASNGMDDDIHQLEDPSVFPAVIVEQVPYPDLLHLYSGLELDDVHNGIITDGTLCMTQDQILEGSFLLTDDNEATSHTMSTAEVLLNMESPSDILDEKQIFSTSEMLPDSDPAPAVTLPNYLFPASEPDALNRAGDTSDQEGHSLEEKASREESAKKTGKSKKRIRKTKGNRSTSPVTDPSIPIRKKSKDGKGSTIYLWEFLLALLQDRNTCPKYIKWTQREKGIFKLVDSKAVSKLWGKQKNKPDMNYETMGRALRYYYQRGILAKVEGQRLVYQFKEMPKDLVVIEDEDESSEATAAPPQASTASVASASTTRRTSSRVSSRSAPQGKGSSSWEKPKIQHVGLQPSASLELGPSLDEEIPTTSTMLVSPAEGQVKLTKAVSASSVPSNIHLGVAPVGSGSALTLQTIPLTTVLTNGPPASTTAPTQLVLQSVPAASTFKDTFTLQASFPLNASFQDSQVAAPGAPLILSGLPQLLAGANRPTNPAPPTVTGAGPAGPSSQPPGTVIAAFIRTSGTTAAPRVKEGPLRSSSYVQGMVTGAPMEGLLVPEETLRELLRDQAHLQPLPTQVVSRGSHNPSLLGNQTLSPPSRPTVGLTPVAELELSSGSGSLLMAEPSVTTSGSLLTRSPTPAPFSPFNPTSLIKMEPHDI
# Outline: as §1
# ERF = target: T4, ERF (Homo sapiens, UniProt P50548 1-548)
# T4 sequence: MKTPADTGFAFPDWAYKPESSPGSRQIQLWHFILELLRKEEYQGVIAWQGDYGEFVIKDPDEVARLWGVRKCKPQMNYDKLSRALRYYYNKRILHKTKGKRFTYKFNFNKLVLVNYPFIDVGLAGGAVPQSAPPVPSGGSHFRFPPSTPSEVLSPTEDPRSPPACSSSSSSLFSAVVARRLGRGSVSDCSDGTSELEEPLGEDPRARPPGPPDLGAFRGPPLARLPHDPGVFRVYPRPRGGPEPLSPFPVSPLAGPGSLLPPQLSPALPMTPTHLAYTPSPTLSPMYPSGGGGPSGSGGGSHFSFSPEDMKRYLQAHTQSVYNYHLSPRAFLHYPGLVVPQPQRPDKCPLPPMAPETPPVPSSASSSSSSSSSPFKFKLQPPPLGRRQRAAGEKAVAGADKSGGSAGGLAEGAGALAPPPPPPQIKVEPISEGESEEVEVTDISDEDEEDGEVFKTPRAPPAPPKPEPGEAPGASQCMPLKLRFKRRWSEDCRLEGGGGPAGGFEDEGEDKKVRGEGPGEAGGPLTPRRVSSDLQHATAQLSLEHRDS
# Outline: as §1
# ETS2 = target: T5, ETS2 (Homo sapiens, UniProt P15036 1-469)
# T5 sequence: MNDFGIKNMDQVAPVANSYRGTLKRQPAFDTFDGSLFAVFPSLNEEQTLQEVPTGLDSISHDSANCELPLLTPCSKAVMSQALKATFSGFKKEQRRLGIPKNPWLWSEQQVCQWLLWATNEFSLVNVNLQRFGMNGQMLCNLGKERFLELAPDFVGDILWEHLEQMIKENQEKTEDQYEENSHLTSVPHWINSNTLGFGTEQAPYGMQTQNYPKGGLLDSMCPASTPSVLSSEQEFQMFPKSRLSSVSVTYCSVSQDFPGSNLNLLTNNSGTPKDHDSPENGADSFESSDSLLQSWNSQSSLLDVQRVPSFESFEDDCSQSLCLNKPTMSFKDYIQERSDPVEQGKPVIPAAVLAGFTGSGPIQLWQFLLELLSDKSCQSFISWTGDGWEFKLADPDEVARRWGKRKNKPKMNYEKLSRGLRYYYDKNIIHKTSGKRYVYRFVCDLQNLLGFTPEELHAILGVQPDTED
# Outline: as §1
# ETV7 = target: T6, ETV7 (Homo sapiens, UniProt Q9Y603 1-341)
# T6 sequence: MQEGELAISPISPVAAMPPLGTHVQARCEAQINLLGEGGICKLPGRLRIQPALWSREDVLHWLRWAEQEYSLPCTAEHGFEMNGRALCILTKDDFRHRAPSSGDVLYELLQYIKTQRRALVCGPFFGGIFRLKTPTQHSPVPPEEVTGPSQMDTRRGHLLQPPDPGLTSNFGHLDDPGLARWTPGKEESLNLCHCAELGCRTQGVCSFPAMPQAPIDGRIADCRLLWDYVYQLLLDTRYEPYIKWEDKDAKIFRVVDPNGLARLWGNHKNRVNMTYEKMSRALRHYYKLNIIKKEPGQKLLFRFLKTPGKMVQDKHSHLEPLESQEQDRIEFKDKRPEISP
# Outline: as §1
# ETV3 = target: T7, ETV3 (Homo sapiens, UniProt P41162-2 1-143)
# T7 sequence: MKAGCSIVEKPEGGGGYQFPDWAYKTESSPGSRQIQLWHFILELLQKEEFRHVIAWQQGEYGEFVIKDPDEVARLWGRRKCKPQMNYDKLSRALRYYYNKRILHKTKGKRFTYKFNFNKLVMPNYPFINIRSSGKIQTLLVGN
# Outline: as §1
# ETV6 = ETV6 (Homo sapiens, UniProt P41212 1-452)
# ETV6, sequence (P41212 whole entry): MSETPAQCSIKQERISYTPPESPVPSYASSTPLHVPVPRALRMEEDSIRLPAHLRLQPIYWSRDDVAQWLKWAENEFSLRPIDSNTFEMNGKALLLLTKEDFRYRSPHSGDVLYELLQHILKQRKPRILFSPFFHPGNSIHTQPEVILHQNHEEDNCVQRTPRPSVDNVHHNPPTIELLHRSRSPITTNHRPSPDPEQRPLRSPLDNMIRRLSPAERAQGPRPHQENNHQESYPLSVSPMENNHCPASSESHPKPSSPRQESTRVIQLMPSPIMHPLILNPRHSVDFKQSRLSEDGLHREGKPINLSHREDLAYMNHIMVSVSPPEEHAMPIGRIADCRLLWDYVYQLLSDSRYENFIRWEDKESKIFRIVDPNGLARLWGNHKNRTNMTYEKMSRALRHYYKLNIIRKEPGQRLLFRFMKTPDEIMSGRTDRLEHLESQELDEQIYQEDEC
# Outline: as §1
# GABPA = target: T8, GABPA (Homo sapiens, UniProt Q06546 1-454)
# T8 sequence: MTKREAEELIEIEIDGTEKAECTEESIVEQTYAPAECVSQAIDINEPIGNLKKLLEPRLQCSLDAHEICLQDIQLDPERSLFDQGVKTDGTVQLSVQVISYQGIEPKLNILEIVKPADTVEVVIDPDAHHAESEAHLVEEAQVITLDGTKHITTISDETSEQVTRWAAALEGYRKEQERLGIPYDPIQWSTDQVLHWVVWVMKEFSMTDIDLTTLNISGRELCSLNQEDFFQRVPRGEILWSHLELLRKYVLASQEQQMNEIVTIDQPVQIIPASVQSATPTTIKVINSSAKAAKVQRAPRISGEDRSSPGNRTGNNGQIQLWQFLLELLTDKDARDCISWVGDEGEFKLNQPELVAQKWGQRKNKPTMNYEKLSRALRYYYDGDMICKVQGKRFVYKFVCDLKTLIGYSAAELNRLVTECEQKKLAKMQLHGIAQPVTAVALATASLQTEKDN
# Outline: as §1
# SPIC = target: T9, SPIC (Homo sapiens, UniProt Q8N5J4 1-248)
# T9 sequence: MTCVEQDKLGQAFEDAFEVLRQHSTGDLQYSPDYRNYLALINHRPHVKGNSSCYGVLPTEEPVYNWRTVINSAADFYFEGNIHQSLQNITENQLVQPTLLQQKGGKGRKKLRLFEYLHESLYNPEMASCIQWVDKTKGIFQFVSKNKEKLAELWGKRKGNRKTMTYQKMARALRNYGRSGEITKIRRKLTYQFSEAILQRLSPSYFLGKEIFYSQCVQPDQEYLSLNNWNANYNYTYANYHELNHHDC
# Outline: as §1
# ELK4 = target: T10, ELK4 (Homo sapiens, UniProt P28324-2 1-405)
# T10 sequence: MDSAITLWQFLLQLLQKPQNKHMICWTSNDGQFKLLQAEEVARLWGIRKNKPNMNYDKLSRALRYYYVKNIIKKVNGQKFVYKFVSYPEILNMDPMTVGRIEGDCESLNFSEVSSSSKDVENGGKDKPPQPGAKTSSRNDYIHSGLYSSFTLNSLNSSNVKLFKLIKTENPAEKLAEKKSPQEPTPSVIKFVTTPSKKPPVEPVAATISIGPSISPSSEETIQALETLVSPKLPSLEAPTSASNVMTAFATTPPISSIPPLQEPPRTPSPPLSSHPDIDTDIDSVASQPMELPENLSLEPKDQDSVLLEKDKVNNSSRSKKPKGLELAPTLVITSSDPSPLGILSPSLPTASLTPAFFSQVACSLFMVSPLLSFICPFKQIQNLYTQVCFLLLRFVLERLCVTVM
# Outline: as §1
sequence,measurement,setting,value
CCACCG,binding signal,ERG,"1.03 fold enrichment (6-mer frequency, TF over GST control)"
same,binding signal,ELF1,"1.01 fold enrichment (6-mer frequency, TF over GST control)"
same,binding signal,EHF,"1.07 fold enrichment (6-mer frequency, TF over GST control)"
same,binding signal,SPIB,"1.09 fold enrichment (6-mer frequency, TF over GST control)"
same,binding signal,ELK3,"1.06 fold enrichment (6-mer frequency, TF over GST control)"
same,binding signal,ETV5,"1 fold enrichment (6-mer frequency, TF over GST control)"
same,binding signal,ELF4,"1.11 fold enrichment (6-mer frequency, TF over GST control)"
same,binding signal,ERF,"1.2 fold enrichment (6-mer frequency, TF over GST control)"
same,binding signal,ETS2,"1.02 fold enrichment (6-mer frequency, TF over GST control)"
same,binding signal,ETV7,"1.06 fold enrichment (6-mer frequency, TF over GST control)"
same,binding signal,ETV3,"1.04 fold enrichment (6-mer frequency, TF over GST control)"
same,binding signal,ETV6,"1.06 fold enrichment (6-mer frequency, TF over GST control)"
CGACGG,binding signal,GABPA,"1.09 fold enrichment (6-mer frequency, TF over GST control)"
same,binding signal,ELF1,"1.01 fold enrichment (6-mer frequency, TF over GST control)"
same,binding signal,ETV5,"1 fold enrichment (6-mer frequency, TF over GST control)"
same,binding signal,SPIC,"1.15 fold enrichment (6-mer frequency, TF over GST control)"
same,binding signal,ELK4,"1.02 fold enrichment (6-mer frequency, TF over GST control)"
same,binding signal,ETV7,"1.13 fold enrichment (6-mer frequency, TF over GST control)"
same,binding signal,ETV3,"1.05 fold enrichment (6-mer frequency, TF over GST control)"
same,binding signal,ETV6,"1.03 fold enrichment (6-mer frequency, TF over GST control)"
CGGCAA,binding signal,ETV5,"1.02 fold enrichment (6-mer frequency, TF over GST control)"
same,binding signal,ETV6,"1.02 fold enrichment (6-mer frequency, TF over GST control)"
